About 83,000 compounds went through this panel and 20% of them were active in at least one assay; those are over-represented in the sample as a whole.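 The endpoint reported here, percent growth, reads 100 for growth as untreated, 0 for no net growth and -100 for all cells dead.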 Activity calls are given as the source filed them. How the source made its calls: active means growth percent below 10; inactive means the rest.
These compounds were tested on SNB-75 CNS (assay: NCI-60 one-dose screen, 48 h (100 = growth as untreated, 0 = no growth, -100 = all killed)). Conditions: 10 µM unless noted.
For `COc1ccc(/C=C2\COc3ccc(O)cc3C2=O)c(OC)c1`, the growth was 47.5% (inactive).
`CN(C)CCC(O)(Cc1ccccc1)c1ccccc1` (centres undefined) was tested, and the growth was 102% (inactive).
For `COc1ccc(-c2cc(-c3ccc(Nc4nc(Nc5ccccc5)nc(Nc5ccc(Cl)cc5)n4)cc3)nc(N)n2)cc1`, the growth was 55.6% (inactive).
In the case of `Clc1ccc2c(NCCCN3CCN(c4nc(-n5ccnc5)nc5ccccc45)CC3)ccnc2c1`, the growth is reported as 100% (inactive).
For `Cn1ncc2c(Nc3ccc(Br)cc3)nc(Nc3ccc(Br)cc3)nc21`, the growth was 66.9% (inactive).
For `OC(COc1cccc2ccccc12)CN1CCN(c2ccccc2)CC1` (centres undefined), the growth was 81.8% (inactive).
For `O=c1[nH]c(=O)n(C2CC(O)C(CO)O2)cc1CO` (centres undefined), the growth was 84.3% (inactive).
`COc1cc2oc(-c3cccc(C(=O)Nc4ccc(C#N)cc4)c3)cc(=O)c2c(O)c1OC` was tested, and the growth was 83.9% (inactive).
For `C=C(Cl)COC(=O)C(C)(C)O`, the growth was 84.6% (inactive).
`CC(C)(C)OC(=O)N1Cc2cc3ccccc3nc2C1CO` (centres undefined) was tested, and the growth was 76.8% (inactive).
In the case of `COC1(CC[C@@H](C)COC2OC(CO)C(O)C(O)C2O)O[C@H]2C[C@H]3[C@@H]4CC=C5C[C@@H](OC6OC(CO)C(OC7OC(C)C(O)C(O)C7O)C(O)C6OC6OC(C)C(O)C(O)C6O)CC[C@]5(C)[C@H]4CC[C@]3(C)[C@H]2[C@@H]1C` (some centres undefined), the growth is reported as -70.5% (active).
`COc1cc(-c2cc(-c3ccc(Nc4nc(Nc5ccccc5)nc(Nc5ccc(Cl)cc5)n4)cc3)nc(N)n2)cc(OC)c1OC` was tested, and the growth was 56.2% (inactive).
`CN(C)c1ccc(C#Cc2c(F)cccc2Cl)cc1` was tested, and the growth was 75% (inactive).
`NC(N)=N/N=C(/c1ccccc1)c1ccc(N)cc1` was tested, and the growth was 122% (inactive).
For `N=C(N)c1ccc(-c2ccc(-c3ccc(Cl)cc3Cl)o2)cc1`, the growth was 19.7% (inactive).
`O=C(Oc1ccc[nH]c1=O)c1cc([N+](=O)[O-])cc([N+](=O)[O-])c1` was tested, and the growth was 97.1% (inactive).
`Clc1ccc(-c2nnc(Cn3ccnc3)o2)cc1` was tested, and the growth was 91.8% (inactive).
With `COc1cccc(CCC2CCCN(c3cc(C)nc(N)n3)C2)c1` (centres undefined) the growth was 25.9% (inactive).
For `O=C1Nc2ccccc2SC1C1SC(=S)N(Cc2ccccc2)C1=O` (centres undefined), the growth was 51.4% (inactive).
`NC(=Nc1ccc(N)cc1)C(N)=Nc1ccc(N)cc1` was tested, and the growth was 91.8% (inactive).
With `OC(c1cccc(OCc2ccccc2)c1)c1nnc(-c2ccccc2)o1` (centres undefined) the growth was 94.2% (inactive).
For `CN1CCN(c2ccc(Nc3ncc(Cl)c(NC[C@@H]4CCCO4)n3)cc2)CC1`, the growth was 6.49% (active).
In the case of `CC[C@]1(O)C[C@H]2CN(CCc3c([nH]c4ccccc34)[C@@](C(=O)OC)(c3cc4c(cc3OC)N(C=O)[C@H]3[C@@](O)(C(=O)OC)[C@H](OC(C)=O)[C@]5(CC)C=CCN6CC[C@]43[C@@H]65)C2)C1`, the growth is reported as 15.7% (inactive).
`CCN(CC)CC(=O)Nc1cccc(C(=O)OC(C)C)c1` was tested, and the growth was 107% (inactive).
For `Cc1cc(N(CCCNc2ccnc3cc(Cl)ccc23)Cc2ccccn2)nc(N2CCCC2)n1`, the growth was 75.4% (inactive).
For `O=C1CSC(c2ccccc2O)N1c1nnc(Cn2cnnc2)o1` (centres undefined), the growth was 66.8% (inactive).
With `CC(=O)c1sc(-c2ccccc2)cc1N` the growth was 99.5% (inactive).
`COc1ccc(-c2cc(-c3ccc(Nc4nc(Nc5ccccc5)nc(Nc5ccc(Cl)cc5)n4)cc3)nc(N)c2C#N)cc1` was tested, and the growth was 26.7% (inactive).
For `NS(=O)(=O)Oc1ccc(NC(=O)C23CC4CC(CC(C4)C2)C3)cc1Cl`, the growth was 84.3% (inactive).
With `COc1ccc(-c2nc3sccn3c2/C=C/C(=O)c2c[nH]c3ccccc23)cc1` the growth was 39.1% (inactive).
In the case of `COc1ccc(C2=NC(=O)NC2c2ccc(OC)cc2)cc1` (centres undefined), the growth is reported as 46.7% (inactive).
With `N=c1ccn2c(n1)OC1C(O)C(CO)OC12` (centres undefined) the growth was 11.4% (inactive).
For `Cl.Fc1c[c-]c(-c2ccccn2)c(F)c1.[Pt].c1ccc(P(c2ccccc2)C([PH+](c2ccccc2)c2ccccc2)[PH+](c2ccccc2)c2ccccc2)cc1`, the growth was 7.77% (active).
`CCCn1nc(-c2ccccc2)c2c(-c3ccccc3)onc2c1=O` was tested, and the growth was 53% (inactive).
For `N#Cc1c(-c2ccccc2)nc(SCC2CO2)nc1N1CCOCC1` (centres undefined), the growth was 34.1% (inactive).
For `CCNCCNc1cc(-c2cccc(C(F)(F)F)c2)c(C#N)c2nc3ccccc3n12`, the growth was -89.3% (active).
With `COc1ccc(Cn2cnc3cc(C(=O)Nc4cccc5ccccc45)ccc32)c(OC)c1` the growth was 35.4% [30 µM] (inactive).
For `CC(C)(C)N1CC(OC(N)=O)C1`, the growth was 81.6% (inactive).
With `Cc1ccc(-n2nnc(C3=NCCc4c3[nH]c3ccc(Cl)cc43)c2C)cc1` the growth was 103% (inactive).

— PubChem BioAssay (NCI)
